Potency and affinity values are given separately. Active and inactive are the calls of the source.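 Rule for the calls: active = compounds whose curve fit is tight, with span above 25% and half-effect concentration below 10 µM; inactive = the rest.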
Biological target: Beta-adrenergic receptor kinase 1 (Homo sapiens) (UniProt P25098)
Assay: aptamer displacement from bead-bound GRK2 – biochemical, cherry pick 1, bead flow cytometry, dose response (AID 504500)
Settings: bead-bound biotinylated GRK2, FAM-aptamer displacement; series mostly up to 33 µM

Chain of Beta-adrenergic receptor kinase 1 (Homo sapiens) (P25098 whole entry, looked up): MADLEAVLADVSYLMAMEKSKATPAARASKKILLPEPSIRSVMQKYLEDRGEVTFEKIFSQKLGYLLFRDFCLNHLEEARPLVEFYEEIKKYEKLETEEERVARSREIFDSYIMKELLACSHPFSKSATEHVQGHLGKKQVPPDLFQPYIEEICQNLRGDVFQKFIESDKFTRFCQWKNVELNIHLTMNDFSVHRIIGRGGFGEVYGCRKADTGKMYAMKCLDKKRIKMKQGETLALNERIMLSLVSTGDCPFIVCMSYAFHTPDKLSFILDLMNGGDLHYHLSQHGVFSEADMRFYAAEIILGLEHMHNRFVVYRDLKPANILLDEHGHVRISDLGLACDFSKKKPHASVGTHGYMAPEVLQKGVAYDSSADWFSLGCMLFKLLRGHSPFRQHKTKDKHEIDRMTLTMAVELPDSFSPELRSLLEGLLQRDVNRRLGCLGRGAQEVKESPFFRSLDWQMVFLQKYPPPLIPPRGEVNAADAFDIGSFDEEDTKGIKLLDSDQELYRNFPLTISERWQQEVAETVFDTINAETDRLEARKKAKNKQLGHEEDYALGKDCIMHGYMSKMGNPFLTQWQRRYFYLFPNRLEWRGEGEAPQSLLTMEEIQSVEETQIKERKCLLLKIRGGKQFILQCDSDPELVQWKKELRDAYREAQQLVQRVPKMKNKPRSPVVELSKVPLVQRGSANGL

outcome, inactive:
CC1CCN(C(=O)c2[nH]cnc2C(=O)Nc2cccc(Cl)c2)CC1
O=C(Nc1cccc(-c2ccc(N3CCOCC3)nn2)c1)c1ccccc1
CCOC(=O)c1sc(NCc2ccco2)c(-c2nc3ccccc3s2)c1N
CCNc1nc(NCC)n2c(SCC(=O)Nc3ccc(C)c(C)c3)nnc2n1
Cc1ccc(S(=O)(=O)Cc2ccc(C(=O)O)o2)cc1
O=C(/C=C/c1ccco1)OCC(=O)N1CCCCC1
COc1ccc2nc(SCC(=O)Nc3ccc4c(c3)OCCO4)[nH]c2c1
C#CCSc1nc2sc3c(c2c(=O)n1C)CCC3
CNC(=O)c1[nH]cnc1C(=O)Nc1cccc(Cl)c1
COc1ccc(CCNC(=O)CCS(=O)(=O)c2ccc(Br)cc2)cc1OC
COc1ccc(N2CCN(C(CNS(=O)(=O)c3ccccc3)c3ccccc3)CC2)cc1 (stereo not drawn)
O=C(O)C1Nc2c(O)cc(Cl)c([N+](=O)[O-])c2C2C=CCC12 (stereo not drawn)
Cc1ccc(CCNC(=O)CCS(=O)(=O)c2ccc(Br)cc2)cc1
